The text below walks through data of PubChem BioAssay (Tox21).

Inconclusive results are not listed. Unmarked numbers belong to inactive results. The source made the active and inactive calls. Calls follow the shape of the dose curve; as a rule, active = well fitted cell-killing curve with a large enough effect in the repeat runs; inconclusive = weak or mixed curves, or effect the other way; inactive = flat fitted curve, though single readings scatter.

The nature of assay [1]: cAMP Responsive Elements (CRE) small molecule antagonists, cell-based qHTS assay: qHTS cell viability counter screen (AID 2060913). Also: nearly all actives have a fitted effect of over 40% in size. In outline: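 Viability of NKH477-stimulated (0.25 uM final) CRE-bla HEK293T cells is measured by CellTiter-Glo luminescence following 3 hrs compound exposure at 37 C.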
(In general: Quantitative high-throughput screening tests each substance at several concentrations.)

Assay [2] is described as follows: cAMP Responsive Elements (CRE) small molecule agonists, cell-based qHTS assay: qHTS cell viability counter screen (AID 2060914). Also: nearly all actives have a fitted effect of over 50% in size. The procedure, abridged: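 HEK 293T CRE-bla; DMEM + 10% dialyzed FBS, 25 mM HEPES; 18 h pre-incubation; compound 3 h, 37 °C/5% CO2; CellTiter-Glo added after reporter read; luminescence after 30 min RT.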
% is scaled to controls: 0 for no effect and ±100 for the full control effect.

As to `C[C@H](CCC(=O)O)[C@H]1CC[C@H]2[C@@H]3[C@H](O)C[C@@H]4C[C@H](O)CC[C@]4(C)[C@H]3CC[C@]12C`, the Potency result in assay [1] and in assay [2] was “inactive” each time.

Regarding `Nc1c(S(=O)(=O)O)cc(Br)c2c1C(=O)c1ccccc1C2=O`, the Potency result in assay [1] and in assay [2] was “inactive” throughout.

On to `ON=C1CCCC1`, for which the Potency entry in assay [1] and in assay [2] was “inactive” each time.

As to `CC(=O)N(CC(=O)N(C)C)c1ccccc1`, the Potency entry in assay [1] and in assay [2] was “inactive” in each case.

`CC(CN1c2ccccc2Sc2ccccc21)N(C)C` (stereo not given): the Potency result in assay [1] and in assay [2] was “inactive” each time.

In the case of `CC(=O)OCc1ccc2c(c1)OCO2`, the Potency entry in assay [1] and in assay [2] was “inactive” each time.

For `CC(=O)CC(=O)Nc1ccc(S(=O)(=O)O)cc1`, the Potency result in assay [1] and in assay [2] was “inactive” in each case.

As for `CC1CCC(C(C)C)C(O)C1` (stereo not given), the Potency entry in assay [1] and in assay [2] was “inactive” in each case.

For the compound `CC(C)OC(C)C`, the Potency entry in assay [1] and in assay [2] was “inactive” in each case.

Regarding `CCC(=O)Nc1cccc(N)c1`, the Potency result in assay [1] and in assay [2] was “inactive” in each case.

With `CCCCCCCCCCCCCCC(=O)O`, the Potency entry in assay [1] and in assay [2] was “inactive” throughout.

For `CCCCCCCCCCCC(=O)N(C)CC(=O)O`, in assay [1], the viability change, negative = cytotoxic was 1.91% [at 8.39 µM]. Further, in assay [2], the activity change, negative = cytotoxicity was 0.181% [at 8.39 µM].

With `CC(C)(C)C1CCCCC1O` (stereo not given), the Potency result in assay [1] and in assay [2] was “inactive” each time.

In the case of `CC(C)(C)c1cc(O)c(C(C)(C)C)cc1O`, the Potency entry in assay [1] and in assay [2] was “inactive” each time.

On to `O=C(Nc1ccc2c(c1)Cc1ccccc1-2)C(F)(F)F`, for which the Potency result in assay [1] and in assay [2] was “inactive” each time.

For the compound `CC(C)(CO)[C@@H](O)C(=O)NCCC(=O)O`, the Potency entry in assay [1] and in assay [2] was “inactive” in each case.

On to `CCCCCCOC(=O)CCCCCCCC(=O)OCCCCCC`, for which the Potency result in assay [1] and in assay [2] was “inactive” throughout.

Consider `CCc1ccc(C)nc1`, for which the Potency entry in assay [1] and in assay [2] was “inactive” throughout.

Turning to `CNC(=O)c1cc(Oc2ccc(NC(=O)Nc3ccc(Cl)c(C(F)(F)F)c3)cc2)ccn1`, the Potency entry in assay [1] and in assay [2] was “inactive” each time.

For the compound `CN1CC(=O)N/C1=N/C(=O)Nc1cccc(Cl)c1`, the Potency entry in assay [1] and in assay [2] was “inactive” each time.

Take `Cc1nc(C)nc(N2C[C@@H](C)N(c3ccnc([C@@H](C)O)n3)[C@@H](C)C2)n1`: the Potency entry in assay [1] and in assay [2] was “inactive” in each case.

`CC(C)=CCC1C(=O)N(c2ccccc2)N(c2ccccc2)C1=O`: the Potency entry in assay [1] and in assay [2] was “inactive” in each case.

With `CCCCOCC`, the Potency result in assay [1] and in assay [2] was “inactive” throughout.

Turning to `O=C(CCCCCCCCc1cccnc1)N1CCC(C=C(c2ccccc2)c2ccccc2)CC1`, the Potency result in assay [1] and in assay [2] was “inactive” throughout.

As to `O=C(N/N=C/c1ccc([N+](=O)[O-])o1)c1ccc(O)cc1`, the Potency entry in assay [1] and in assay [2] was “inactive” throughout.

In the case of `O=C1CCCCCCCCCCCCCCO1`, the Potency entry in assay [1] and in assay [2] was “inactive” each time.

With `OCCCCl`, the Potency entry in assay [1] and in assay [2] was “inactive” each time.

For `CCCOCCOCCOCCO`, the Potency result in assay [1] and in assay [2] was “inactive” in each case.

Turning to `COC(c1ccccc1)(c1ccccc1)[C@H](Oc1nc(C)cc(C)n1)C(=O)O`, the Potency entry in assay [1] and in assay [2] was “inactive” in each case.

Regarding `C=C(C)C(=O)OCCOCCOCCOC(=O)C(=C)C`, the Potency entry in assay [1] and in assay [2] was “inactive” in each case.

In the case of `O=C(/C=C/c1ccccc1)OCCCc1ccccc1`, the Potency entry in assay [1] and in assay [2] was “inactive” each time.

In the case of `CC[N+](CC)(CCNC(=O)C(=O)NCC[N+](CC)(CC)Cc1ccccc1Cl)Cc1ccccc1Cl`, the Potency result in assay [1] and in assay [2] was “inactive” throughout.

As to `Cc1scc2c1N(C(=O)CN1CCN(C)CC1)c1ccccc1NC2=O`, the Potency result in assay [1] and in assay [2] was “inactive” throughout.

As for `O=C(c1ccc(O)c(O)c1)c1ccc(O)cc1O`, the Potency result in assay [1] and in assay [2] was “inactive” in each case.

On to `COC(=O)c1ccc(OC)cc1`, for which the Potency entry in assay [1] and in assay [2] was “inactive” throughout.

`CC(=O)CC(c1ccc([N+](=O)[O-])cc1)c1c(O)c2ccccc2oc1=O` (stereo not given): the Potency result in assay [1] and in assay [2] was “inactive” throughout.

Take `CCOC(=O)C1=C[C@]2(CC)CCCN3CCc4c(n1c1ccccc41)[C@@H]32`: the Potency entry in assay [1] and in assay [2] was “inactive” throughout.

For the compound `CN(C)c1ccc(C(c2ccccc2)c2ccc(N(C)C)cc2)cc1`, the Potency entry in assay [1] and in assay [2] was “inactive” each time.

Take `CC(=O)CC(c1ccccc1)c1c(O)c2ccccc2oc1=O` (stereo not given): the Potency result in assay [1] and in assay [2] was “inactive” throughout.

Take `O=C1N=C(O)CN1/N=C/c1ccc(-c2ccc([N+](=O)[O-])cc2)o1`: the Potency result in assay [1] and in assay [2] was “inactive” throughout.

As for `ClC/C=C\CCl`, the Potency result in assay [1] and in assay [2] was “inactive” in each case.

On to `O=P(O)(O)O`, for which the Potency result in assay [1] and in assay [2] was “inactive” in each case.

Take `CC(CCO)CCc1ccccc1` (stereo not given): the Potency entry in assay [1] and in assay [2] was “inactive” in each case.

In the case of `C=Cc1ccc(O)c(OC)c1`, the Potency entry in assay [1] and in assay [2] was “inactive” throughout.

On to `CCCCCOC(C)=O`, for which the Potency result in assay [1] and in assay [2] was “inactive” each time.

Take `OCC(O)CS` (stereo not given): the Potency entry in assay [1] and in assay [2] was “inactive” throughout.

With `O=C(O)CCc1nc(-c2ccccc2)c(-c2ccccc2)o1`, the Potency result in assay [1] and in assay [2] was “inactive” in each case.

As for `C[C@H]1[C@H](NC(=O)/C(=N/OC(C)(C)C(=O)O)c2csc(N)n2)C(=O)N1S(=O)(=O)O` (stereo in doubt), the Potency entry in assay [1] and in assay [2] was “inactive” each time.

Consider `CC1=C(C)C(=O)C(CCCCC#CCCCC#CCO)=C(C)C1=O`, for which the Potency result in assay [1] and in assay [2] was “inactive” each time.

As for `COCc1c(C(C)C)nc(C(C)C)c(/C=C/[C@@H](O)C[C@@H](O)CC(=O)O)c1-c1ccc(F)cc1`, the Potency result in assay [1] and in assay [2] was “inactive” throughout.

Consider `Cc1cn([C@H]2C=C[C@@H](CO)O2)c(=O)[nH]c1=O`, for which the Potency result in assay [1] and in assay [2] was “inactive” in each case.

Consider `c1cnc2c(c1)ccc1cccnc12`, for which the Potency result in assay [1] and in assay [2] was “inactive” in each case.

In the case of `FC(F)(F)C(Cl)Br` (stereo not given), the Potency result in assay [1] and in assay [2] was “inactive” each time.

As for `CC(=O)O[C@@H]1CC2CCC1(C)C2(C)C` (stereo not given in full), the Potency entry in assay [1] and in assay [2] was “inactive” each time.

Regarding `C/C(=N/NC(=O)c1ccncc1)C(=O)O`, the Potency result in assay [1] and in assay [2] was “inactive” each time.

For `O=C(NS(=O)(=O)/C=C/c1ccccc1)c1ccc(F)cc1Cl`, the Potency result in assay [1] and in assay [2] was “inactive” throughout.

Regarding `O=c1[nH]c2ccccc2c(=O)n1CCCl`, the Potency result in assay [1] and in assay [2] was “inactive” in each case.

Regarding `O=c1oc2c(O)c(O)cc3c(=O)oc4c(O)c(O)cc1c4c23`, the viability change, negative = cytotoxic in assay [1] is 2.4% [at 18.9 µM]. The activity change, negative = cytotoxicity in assay [2] was -1.77% [at 18.9 µM].

On to `CCCCCCCCCCC(CO)CCCCCCCC` (stereo not given), for which the Potency entry in assay [1] and in assay [2] was “inactive” each time.

With `C[N+]1(C)[C@@H]2CC(OC(=O)[C@H](CO)c3ccccc3)C[C@H]1[C@@H]1O[C@@H]12` (stereo not given in full), the Potency entry in assay [1] and in assay [2] was “inactive” each time.
